Source: PubChem BioAssay AID1159580 (chemical genetic matrix, 2015)
The campaign covered roughly 5,500 compounds. About 2,000 (36%) were called active. About 18% were inconclusive and are not listed. No stated cut-off is given here; in the data, active means normalized growth mostly below about 0.91 (no sharp cut-off); inconclusive means no clear call, values can overlap the other calls; inactive means mostly above about 0.92. Some of the results follow.

Assay: chemical genetic growth profiling, strain panel (AID 1159580);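 further: tested at 20 µM; growth read once vehicle control cultures reached saturation at 30 °C; 1 = growth at the plate median or of vehicle wells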
Conditions: growth OD
[1] = S. cerevisiae deletion strains, locus YAL040C, strain CLN3, stronger effect = lower value
[2] = S. cerevisiae deletion strains, locus YCL061C, strain MRC1 (second series), stronger effect = lower value
[3] = S. cerevisiae deletion strains, locus YDR363W, strain ESC2, stronger effect = lower value
[4] = S. cerevisiae deletion strains, locus YER002W, strain NOP16, stronger effect = lower value
[5] = S. cerevisiae deletion strains, locus YGR078C, strain PAC10, stronger effect = lower value
[6] = S. cerevisiae deletion strains, locus YMR307W, strain GAS1, stronger effect = lower value
[7] = S. cerevisiae deletion strains, locus YNL175C, strain NOP13, stronger effect = lower value
[8] = S. cerevisiae deletion strains, locus YNL197C, strain WHI3, stronger effect = lower value
[9] = S. cerevisiae deletion strains, locus YNL224C, strain SQS1, stronger effect = lower value
[10] = S. cerevisiae deletion strains, locus YOR083W, strain WHI5 (second series), stronger effect = lower value
[11] = S. cerevisiae deletion strains, locus YPL055C, strain LGE1, stronger effect = lower value
[12] = S. cerevisiae deletion strains, locus YPL241C, strain CIN2, stronger effect = lower value
[13] = S. cerevisiae deletion strains, locus YAL013W, strain DEP1, stronger effect = lower value

Measured: normalized growth

COc1cc(-c2ccc(=O)[nH]n2)ccc1OC(F)F
inactive: [1] 0.975 | [2] 1.01 | [3] 0.997 | [4] 1 | [5] 1.01 | S. cerevisiae deletion strains, locus YJR075W, strain HOC1, stronger effect = lower value 1 | [6] 0.995 | S. cerevisiae deletion strains, locus YNL128W, strain TEP1, stronger effect = lower value 1.01 | [7] 1.03 | [8] 0.994 | [9] 1.01 | S. cerevisiae deletion strains, locus YNL322C, strain KRE1, stronger effect = lower value 0.997 | [10] 1.02 | [11] 1.02 | [12] 1

Cn1ccnc1
inactive: [13] 1.01 | [1] 1.01 | [2] 1 | S. cerevisiae deletion strains, locus YDR150W, strain NUM1, stronger effect = lower value 1 | [3] 1.01 | [4] 1 | [5] 1.01 | S. cerevisiae deletion strains, locus YMR263W, strain SAP30, stronger effect = lower value 1.01 | [6] 1 | [7] 1 | [8] 1 | [9] 1.01 | [10] 1.02 | [11] 1

CC(=O)O[C@H]1CC[C@@]2(C)C(CC[C@]3(C)C2C(=O)C=C2C4[C@@H](C)[C@H](C)CC[C@]4(C(=O)O)CC[C@]23C)C1(C)C (some centres not stated)
active: S. cerevisiae deletion strains, locus YKL009W, strain mrt4, stronger effect = lower value 1.52 [resistant] | S. cerevisiae deletion strains, locus YKL085W, strain MDH1 (second series), stronger effect = lower value 1.08 [resistant] | S. cerevisiae deletion strains, locus YKL085W, strain MDH1, stronger effect = lower value 1.08 [resistant]
inactive: [13] 1 | S. cerevisiae deletion strains, locus YBR021W, strain FUR4, stronger effect = lower value 1.03 | S. cerevisiae deletion strains, locus YBR229C, strain ROT2, stronger effect = lower value 1.01 | S. cerevisiae deletion strains, locus YCL029C, strain bik1, stronger effect = lower value 0.989 | S. cerevisiae deletion strains, locus YDL035C, strain GPR1, stronger effect = lower value 0.993 | S. cerevisiae deletion strains, locus YDL074C, strain BRE1, stronger effect = lower value 0.981 | S. cerevisiae deletion strains, locus YDL101C, strain DUN1, stronger effect = lower value 1.01 | S. cerevisiae deletion strains, locus YDL185W, strain tfp1, stronger effect = lower value 0.971 | S. cerevisiae deletion strains, locus YDL192W, strain arf1, stronger effect = lower value 0.992 | S. cerevisiae deletion strains, locus YDR101C, strain arx1, stronger effect = lower value 1.01 | S. cerevisiae deletion strains, locus YDR162C, strain NBP2, stronger effect = lower value 1.03 | S. cerevisiae deletion strains, locus YDR318W, strain mcm21, stronger effect = lower value 0.995 | S. cerevisiae deletion strains, locus YDR388W, stronger effect = lower value 1 | S. cerevisiae deletion strains, locus YDR502C, strain sam2, stronger effect = lower value 0.982 | S. cerevisiae deletion strains, locus YEL061C, strain CIN8, stronger effect = lower value 1.01 | S. cerevisiae deletion strains, locus YER110C, stronger effect = lower value 0.988 | S. cerevisiae deletion strains, locus YER155C, strain BEM2, stronger effect = lower value 1.01 | S. cerevisiae deletion strains, locus YER167W, strain BCK2, stronger effect = lower value 0.991 | S. cerevisiae deletion strains, locus YGL078C, strain dbp3, stronger effect = lower value 1.01 | S. cerevisiae deletion strains, locus YGL086W, strain mad1, stronger effect = lower value 1.04 | S. cerevisiae deletion strains, locus YGL248W, strain PDE1, stronger effect = lower value 1.01 | [5] 1.01 | S. cerevisiae deletion strains, locus YGR135W, strain pre9, stronger effect = lower value 1 | S. cerevisiae deletion strains, locus YGR229C, strain SMI1, stronger effect = lower value 0.994 | S. cerevisiae deletion strains, locus YGR252W, strain gcn5, stronger effect = lower value 1 | S. cerevisiae deletion strains, locus YHR030C, strain SLT2, stronger effect = lower value 1.01 | S. cerevisiae deletion strains, locus YHR079C, strain IRE1 (second series), stronger effect = lower value 0.997 | S. cerevisiae deletion strains, locus YHR094C, strain hxt1, stronger effect = lower value 0.989 | S. cerevisiae deletion strains, locus YHR129C, strain ARP1, stronger effect = lower value 1.01 | S. cerevisiae deletion strains, locus YHR200W, strain rpn10, stronger effect = lower value 1.01 | S. cerevisiae deletion strains, locus YIL066C, strain RNR3, stronger effect = lower value 1 | S. cerevisiae deletion strains, locus YIL073C, strain SPO22, stronger effect = lower value 1.03 | S. cerevisiae deletion strains, locus YIL125W, strain kgd1, stronger effect = lower value 0.98 | S. cerevisiae deletion strains, locus YIR030C, strain dcg1, stronger effect = lower value 0.992 | S. cerevisiae deletion strains, locus YJL095W, strain BCK1, stronger effect = lower value 1.02 | S. cerevisiae deletion strains, locus YJL134W, strain LCB3, stronger effect = lower value 1.01 | S. cerevisiae deletion strains, locus YJL168C, strain set2, stronger effect = lower value 0.988 | S. cerevisiae deletion strains, locus YJL187C, strain SWE1 (second series), stronger effect = lower value 1 | S. cerevisiae deletion strains, locus YJR043C, strain POL32, stronger effect = lower value 1.02 | S. cerevisiae deletion strains, locus YKL068W, stronger effect = lower value 1.03 | S. cerevisiae deletion strains, locus YKR001C, strain vps1, stronger effect = lower value 0.978 | S. cerevisiae deletion strains, locus YLR039C, strain RIC1, stronger effect = lower value 0.99 | S. cerevisiae deletion strains, locus YLR058C, strain SHM2, stronger effect = lower value 1 | S. cerevisiae deletion strains, locus YLR102C, strain apc9, stronger effect = lower value 0.99 | S. cerevisiae deletion strains, locus YLR262C, strain YPT6, stronger effect = lower value 1.02 | S. cerevisiae deletion strains, locus YLR268W, strain sec22, stronger effect = lower value 0.979 | S. cerevisiae deletion strains, locus YLR330W, strain CHS5, stronger effect = lower value 1.01 | S. cerevisiae deletion strains, locus YLR342W, strain FKS1 (second series), stronger effect = lower value 0.99 | S. cerevisiae deletion strains, locus YLR371W, strain rom2, stronger effect = lower value 0.984 | S. cerevisiae deletion strains, locus YLR418C, strain cdc73, stronger effect = lower value 0.946 | S. cerevisiae deletion strains, locus YML016C, strain PPZ1, stronger effect = lower value 1.01 | S. cerevisiae deletion strains, locus YML032C, strain rad52, stronger effect = lower value 0.981 | S. cerevisiae deletion strains, locus YML124C, strain tub3, stronger effect = lower value 0.995 | S. cerevisiae deletion strains, locus YMR078C, strain ctf18, stronger effect = lower value 1.01 | S. cerevisiae deletion strains, locus YMR223W, strain ubp8, stronger effect = lower value 0.985 | [6] 1.1 | S. cerevisiae deletion strains, locus YNL067W, strain RPL9B, stronger effect = lower value 1.01 | S. cerevisiae deletion strains, locus YNL233W, strain BNI4, stronger effect = lower value 1.02 | S. cerevisiae deletion strains, locus YNL250W, strain rad50, stronger effect = lower value 0.989 | S. cerevisiae deletion strains, locus YNL271C, strain bni1, stronger effect = lower value 0.991 | S. cerevisiae deletion strains, locus YNL298W, strain CLA4, stronger effect = lower value 1.01 | S. cerevisiae deletion strains, locus YNL307C, strain MCK1, stronger effect = lower value 0.987 | S. cerevisiae deletion strains, locus YNR052C, strain pop2, stronger effect = lower value 0.978 | S. cerevisiae deletion strains, locus YOL006C, strain TOP1, stronger effect = lower value 0.978 | S. cerevisiae deletion strains, locus YOL012C, strain htz1 0.848 | S. cerevisiae deletion strains, locus YOL147C, strain pex11, stronger effect = lower value 0.991 | S. cerevisiae deletion strains, locus YOR061W, strain CKA2, stronger effect = lower value 0.99 | S. cerevisiae deletion strains, locus YOR069W, strain VPS5, stronger effect = lower value 1.01 | S. cerevisiae deletion strains, locus YOR136W, strain idh2, stronger effect = lower value 0.987 | S. cerevisiae deletion strains, locus YOR144C, strain elg1, stronger effect = lower value 0.992 | S. cerevisiae deletion strains, locus YOR184W, strain ser1, stronger effect = lower value 0.995 | S. cerevisiae deletion strains, locus YOR316C, strain cot1, stronger effect = lower value 0.995 | [11] 0.994 | [12] 1.01 | S. cerevisiae deletion strains, locus YPR119W, strain clb2, stronger effect = lower value 1.01 | S. cerevisiae deletion strains, locus YPR141C, strain kar3, stronger effect = lower value 0.995 | S. cerevisiae deletion strains, locus YPR163C, strain tif3, stronger effect = lower value 1.01 | S. cerevisiae deletion strains, locus YPR167C, strain met16, stronger effect = lower value 0.978 | S. cerevisiae deletion strains, strain wtn01, stronger effect = lower value 0.977 | S. cerevisiae strains, strain wild type, stronger effect = lower value 1
